PubChem BioAssay (NCI)
About 83,000 compounds went through this panel and 20% of them were active in at least one assay; those are over-represented in the sample as a whole.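 The test compound was applied at a single concentration to cells in 96-well plates for 48 hours, and percent growth was recorded.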 A number with no mark means an inactive call. Calls of active or inactive are those of the source. Rule for the calls: active = growth percent below 10; inactive = the rest.

Key:
Test in all cases: NCI-60 one-dose screen, 48 h (100 = growth as untreated, 0 = no growth, -100 = all killed)
Conditions in all cases: 10 µM
HT29 colon = tested on: HT29 colon
SNB-75 CNS = tested on: SNB-75 CNS
SNB-19 CNS = tested on: SNB-19 CNS
U251 CNS = tested on: U251 CNS
PC-3 prostate = tested on: PC-3 prostate
SK-MEL-5 melanoma = tested on: SK-MEL-5 melanoma
UACC-62 melanoma = tested on: UACC-62 melanoma
LOX IMVI melanoma = tested on: LOX IMVI melanoma
SK-MEL-28 melanoma = tested on: SK-MEL-28 melanoma
SK-MEL-2 melanoma = tested on: SK-MEL-2 melanoma
EKVX NSCLC = tested on: EKVX NSCLC
SN12C renal = tested on: SN12C renal
UO-31 renal = tested on: UO-31 renal
TK-10 renal = tested on: TK-10 renal
ACHN renal = tested on: ACHN renal
CAKI-1 renal = tested on: CAKI-1 renal
CCRF-CEM leukemia = tested on: CCRF-CEM leukemia
MOLT-4 leukemia = tested on: MOLT-4 leukemia
SR leukemia = tested on: SR leukemia
A498 renal = tested on: A498 renal

| Structure (SMILES) | growth (HT29 colon) | growth (SNB-75 CNS) | growth (SNB-19 CNS) | growth (U251 CNS) | growth (PC-3 prostate) | growth (SK-MEL-5 melanoma) | growth (UACC-62 melanoma) | growth (LOX IMVI melanoma) | growth (SK-MEL-28 melanoma) | growth (SK-MEL-2 melanoma) | growth (EKVX NSCLC) | growth (SN12C renal) | growth (UO-31 renal) | growth (TK-10 renal) | growth (ACHN renal) | growth (CAKI-1 renal) | growth (CCRF-CEM leukemia) | growth (MOLT-4 leukemia) | growth (SR leukemia) | growth (A498 renal) [%] |
| --- | --- | --- | --- | --- | --- | --- | --- | --- | --- | --- | --- | --- | --- | --- | --- | --- | --- | --- | --- | --- |
| COc1ccc(-c2csc(NC(=O)CSc3nc(C)c(-c4ccccc4)n3Nc3ccccc3)n2)cc1 | 67.7% | 49% | 82.7% | 61.7% | 34% | 54.4% | 47% | 36.8% | 89.6% | 82% | 38.3% | 42.1% | 4.89% (active) | 86.1% | 59% | 20% | 28.3% | 31.1% | 40.7% | – |
| O=C(N/N=C/c1ccccc1)C(Oc1ccccc1)c1ccccc1 (stereo not given) | 100% | 83.9% | 94.6% | 106% | 90.6% | 93.5% | 74.9% | 90.1% | 93.6% | 120% | 80.8% | 96.5% | 76% | 106% | 93.1% | 85.6% | 93.7% | 101% | 91.8% | – |
| O=C(Nc1cccc(Cl)c1)Nc1nccs1 | 94.4% | 91.6% | 83.4% | 94.1% | 94.5% | 89.7% | 79.8% | 94.1% | 103% | 97.2% | 98.1% | 87.7% | 89.9% | 109% | 98.5% | – | 83.2% | 101% | 78.5% | 99.2 |
| S=c1[nH]ccn1-c1c(Cl)cccc1Cl | 105% | 102% | 90.9% | 104% | 106% | 106% | 97.3% | 99% | 101% | 140% | 103% | 92.6% | 91% | 112% | 101% | – | 76.7% | 106% | 104% | 116 |
| O=C(Nc1nc(-c2ccccc2Cl)cs1)c1cc(-c2ccc(Cl)cc2)nc2ccc(Cl)cc12 | 6.1% (active) | 20.6% | 39% | 12.5% | 20.8% | -25.4% (active) | 37.5% | 15% | 53.5% | 10.7% | 73.9% | 30.3% | 28.4% | 98.4% | 36.9% | 81.7% | 28.4% | 18.4% | 12.9% | – |
| CC(=O)c1cc(Br)ccc1O | 116% | 106% | 109% | 108% | 93.5% | 104% | 104% | 103% | 105% | 106% | 107% | 120% | 98.7% | 111% | 105% | 111% | 103% | 101% | 102% | – |
| O=c1[nH]c2ccc(Cl)cc2c2ccccc12 | 70.3% | 33.2% | 65.9% | 65.9% | 92.8% | 70.6% | 88.3% | 98.5% | 94.6% | 107% | 41.8% | 87.8% | 20.2% | 81% | 48.9% | 43.2% | 99.3% | 119% | 75.4% | – |
| O=C(Nc1ccc(Cl)c([N+](=O)[O-])c1)Nc1nc2ccccc2s1 | 87.3% | 94.2% | 84.2% | 84% | 49.9% | 74.3% | 70% | 91.4% | 98.8% | 102% | 76.3% | 65.1% | 83.8% | 112% | 81.8% | – | – | 79.7% | 113% | 85.7 |
| O=C1N=NC2=C1c1c3ccccc3c(O)n1CC2 | 103% | 103% | 96.3% | 105% | 86.2% | 112% | 96.4% | 105% | 108% | 110% | 96.1% | 105% | 90% | 104% | 99.9% | – | 97.1% | 104% | 103% | 94.9 |
| CCCCC(CCCCCC(CCCC)NCc1ccc2c(c1)OCO2)NCc1ccc2c(c1)OCO2 (stereo not given) | -100% (active) | -100% (active) | -100% (active) | -95.3% (active) | -100% (active) | -100% (active) | -95.4% (active) | -96.8% (active) | -100% (active) | -87.2% (active) | -75.2% (active) | -92.6% (active) | -100% (active) | -88% (active) | -100% (active) | -87.9% (active) | -32.8% (active) | -66.7% (active) | -64.8% (active) | – |
| O=C1ON=[N+](c2ccc(Cc3ccc([N+]4=NOC(=O)C4CN4CCOCC4)cc3)cc2)C1CN1CCOCC1 (stereo not given) | 89.7% | 72.6% | 86.5% | 62.8% | 56.5% | 53.2% | 53.4% | 65% | 74.9% | 78.6% | 69.9% | 80.3% | 44.3% | 74.5% | – | 49.3% | 63.9% | 68.4% | 23% | 53.7 |
| COc1ccc(Nc2ccnc(NCCNc3ccnc4cc(Cl)ccc34)n2)cc1 | 9.08% (active) | 78.9% | 67.4% | 59.1% | 30.1% | -50.8% (active) | 74.9% | 8.82% (active) | -29% (active) | 71.8% | – | 57.7% | 44.8% | 71.6% | 57.3% | 60.6% | 42.1% | 18% | – | 37.3 |
| CCOCCOCCOCCOCCOCCOCCOCCOCCOCCO (tested in a mixture with another compound) | -44% (active) | 32.8% | 25.2% | 7.66% (active) | 9.21% (active) | -81.6% (active) | 13.2% | -72.5% (active) | 36.5% | -61.7% (active) | 12.7% | 10.5% | 19.1% | 0.0792% (active) | – | 13.1% | -39.9% (active) | -49.5% (active) | -52.4% (active) | 32.8 |
